Screens (PubChem BioAssay)
Shown are actives, neighbours in structure and some others; about 4% of the full set was active somewhere.
Rv3671c inh: Rv3671c serine protease inhibitors, primary screen, biochemical, fluorescence polarization, M. tuberculosis H37Rv; P9WHR9; inhibition, % at 5.96 µM; hit rate 0.048% among 320,000; in the data active means inhibition above about 38%;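 further: extracellular domain of Rv3671c used as enzyme; 0% = enzyme with DMSO and 100% = no enzyme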
RecA intein inh: Mtb RecA intein splicing inhibitors, primary screen, biochemical, fluorescence, HTS | cell-free RecA intein splicing | inhibition, % (no concentration beside the values) | hit rate 0.75% among 290,000; in the data active means inhibition above about 30%;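 further: 0% = vehicle wells and 100% = reference inhibitor control wells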
Target sequence (P9WHJ3 whole entry, looked up): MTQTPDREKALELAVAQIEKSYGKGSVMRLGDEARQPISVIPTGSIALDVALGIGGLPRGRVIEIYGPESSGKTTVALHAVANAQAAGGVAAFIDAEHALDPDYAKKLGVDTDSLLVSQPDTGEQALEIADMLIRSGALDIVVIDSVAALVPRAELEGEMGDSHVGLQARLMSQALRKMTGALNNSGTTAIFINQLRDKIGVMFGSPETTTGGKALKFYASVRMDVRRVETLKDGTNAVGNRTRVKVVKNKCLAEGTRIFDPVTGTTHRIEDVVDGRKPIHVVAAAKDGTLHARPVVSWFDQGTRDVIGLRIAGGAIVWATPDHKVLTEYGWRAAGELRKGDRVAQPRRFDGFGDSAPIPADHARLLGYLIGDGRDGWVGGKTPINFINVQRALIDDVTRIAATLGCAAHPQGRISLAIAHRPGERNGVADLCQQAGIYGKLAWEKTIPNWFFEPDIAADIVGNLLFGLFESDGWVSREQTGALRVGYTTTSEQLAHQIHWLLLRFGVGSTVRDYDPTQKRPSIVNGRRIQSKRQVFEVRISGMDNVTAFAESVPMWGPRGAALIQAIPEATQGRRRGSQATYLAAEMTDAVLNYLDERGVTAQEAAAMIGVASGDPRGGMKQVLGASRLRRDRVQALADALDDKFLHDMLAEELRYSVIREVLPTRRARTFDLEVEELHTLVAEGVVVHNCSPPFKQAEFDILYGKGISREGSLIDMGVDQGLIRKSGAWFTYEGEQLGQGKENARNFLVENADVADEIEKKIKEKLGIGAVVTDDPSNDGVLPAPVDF
GDH-TPI counter: GDH-TPI coupling enzyme inhibitors, primary screen, artefact control for M. tuberculosis FBA inhibitor project, biochemical, absorbance, full deck; GDH-TPI coupled enzyme counterscreen, NADH absorbance; inhibition, % at 4.8 µM; hit rate 1.2% among 360,000; AID 588335, 2011; in the data active means inhibition above about 30%;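 further: 0% = DMSO wells and 100% = wells lacking the enzyme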
FBA Mtb inh: Mtb FBA enzyme inhibitors, primary screen, biochemical, fluorescence, strain H37Rv; purified M. tuberculosis FBA, fluorescence read-out; inhibition, % at 1 µM; hit rate 2.3% among 360,000; in the data active means inhibition above about 27%;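 further: 0% = vehicle and 100% = reference inhibitor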
Mtb betalactam: beta-lactam sensitization of Mtb H37Rv, H37Rv. M. tuberculosis H37Rv growth with meropenem, percent inhibition. hit rate 0.27% among 330,000. inhibition, % at 25 µM; call rule not given here;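 further: growth measured after seven days incubation then overnight dye step; 0% = bacteria only wells and 100% = bacteria with antibiotic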
Mtb UGM inh: M. tuberculosis UGM enzyme inhibitors, primary screen, biochemical, fluorescence polarization, single point; UDP-galactopyranose mutase (Mycobacterium tuberculosis (strain ATCC 25618 / H37Rv)), …; purified UGM, fluorescence polarization probe displacement; inhibition, % at 10 µM; hit rate 0.06% among 320,000; AID 504406, 2011; in the data active means inhibition above about 10%, passing the limit was not always enough
Starred values were filed as active, the others as inactive; i = inactive; ? = inconclusive; / = no result shown; + = active, no number.

SMILES	Rv3671c inh	RecA intein inh	GDH-TPI counter	FBA Mtb inh	Mtb betalactam	Mtb UGM inh
COc1ccccc1C1C2=C(CC(C)(C)CC2=O)N(CC(=O)O)C2=C1C(=O)CC(C)(C)C2	3	-349	8	23	-1	1
Cc1cc(NS(=O)(=O)c2ccc(NC(=O)/C=C/c3ccco3)cc2)nc(C)n1	-3	0	48*	3	-7	0
CCc1ccc(C(=O)/C=C/Nc2ccc(S(=O)(=O)Nc3cnc4ccccc4n3)cc2)cc1	6	-46	-3	0	49	0
CC(C)OCCCn1c(=NC(=O)c2cccs2)c(C#N)cc2c(=O)n3ccccc3nc21	3	-63	4	+	-12	10
CCCc1cc(C(=O)Cc2nc3ccccc3s2)c(O)cc1O	-6	-157	38*	19	3	6
CN(C)CCNc1oc(/C=C/c2ccccc2)nc1C#N	2	-7	10	135*	3	1
Cc1cc(C#N)c(C)c(SCc2[nH]nc3c2C(c2ccccc2)C(C#N)=C(N)O3)n1 (stereo not given)	1	25	6	-1	-8	0
COc1cc(/C=C2\SC(=O)NC2=O)ccc1Oc1cnccn1	-3	-1	36*	-2	1	-4
CN(C)c1ccc(C=NCC2(O)CCOC(C)(C)C2)cc1 (stereo not given)	5	1	48*	2	-5	2
CC(=O)c1sc2nc(C)cc(C)c2c1N	-10	-89	19	22	13	-2
CCN(CC)c1ccc(-c2nc3cnccc3n2C)cc1	-4	-2	31*	9	0	/
N#CCCN(C(=O)CSc1nc2nc(-c3cccs3)cc(C(F)(F)F)c2c(=O)[nH]1)c1ccccc1	-1	0	8	13	1	-1
O=C(NN1C(=O)/C(=C/c2cccs2)SC1=S)c1ccncc1	4	2	34*	-7	-6	0
CC(=O)N=c1c(C#N)cc2c(=O)n3ccccc3nc2n1CCCOC(C)C	-2	-121	4	+	0	0
CCOc1ccccc1NC(=O)CN1CCC(NC(=O)Nc2ccccc2)CC1	-11	3	6	0	8	-1
CCC(C)NC(=S)Nc1ccc2nc(N3CCN(CC)CC3)cc(C)c2c1 (stereo not given)	3	-1	4	14	-2	0
CCOC(=O)C1=CCN(S(=O)(=O)c2ccccc2F)C1c1ccccc1 (stereo not given)	/	/	/	-2	/	/
C=CCn1c(=N)c(C(=O)NCCCOC)cc2c(=O)n3cccc(C)c3nc21	-3	i	15	+	-8	-4
CC(C)c1ccc(NC(=O)C2=CC=CN3CCS(=O)(=O)N=C23)cc1	/	/	12	3	/	/
CCCCOc1ccc(C(=O)C(CN2CCOCC2)c2ccccc2)cc1 (stereo not given)	-5	32*	13	-8	99	-1
CCCOc1ccc(C(=O)N2CCN(Cc3ccc4c(c3)OCO4)CC2)cc1	-7	7	-4	-1	2	-1
Cc1ccc2nc(-c3cccc(SC4CCCCC4)c3)c(NCc3ccccc3)n2c1	5	/	9	19	0	/
CN(Cc1ccccc1)C1=CC(=[N+]2CCCCC2)CC(C)(C)C1	4	-2	68*	-1	-11	-2
Cc1ccc(NC(=O)COc2cccc3c2OC(C)(C)C3)c(O)c1	0	/	11	-2	-5	4
CCN(CC)c1ccc(C(=O)N/N=C(\C)c2ccc(O)cc2)cc1	6	-1	34*	-1	0	1
SMILES	Rv3671c inh	RecA intein inh	GDH-TPI counter	FBA Mtb inh	Mtb betalactam	Mtb UGM inh
C[N+](C)(C)CCC(=O)N1C/C(=C/c2ccccc2)C(=O)/C(=C\c2ccccc2)C1	/	/	41*	0	/	/
CCC(c1nnnn1Cc1ccc(F)cc1)N(CCCO)Cc1cc2cc3c(cc2[nH]c1=O)OCO3 (stereo not given)	3	-2	35*	13	-9	1
COCCCNC(=O)c1ccc2c(c1)ncn2-c1ccc(C)cc1C	-5	2	1	150*	-2	3
CCCc1[nH]nc2c1C(c1ccncc1)C(C#N)=C(N)O2 (stereo not given)	-7	32*	2	4	-6	2
Cc1cc(/C=C(/C#N)c2cccc(F)c2)c(C)n1-c1cccnc1	0	3	38*	-2	99	1
O=C(/C=C\N1CCOCC1)c1ccc(Br)cc1	-4	0	24	-3	-6	2
Cc1cc(C#Cc2c(-c3ccccc3)n(C)c3ccccc23)ccc1F	-16	4	16	27*	-2	2
O=C(N/N=C/c1ccncc1)/C(=C/c1ccccc1)NC(=O)c1ccccc1	4	-1	11	-3	11	0
CC(C)N=Cc1c(O)[nH]c2ccccc12	1	-3	16	-2	-9	-1
CCOC(=O)Nc1ccc2c(CN(C)Cc3ccc(F)cc3)cc(=O)oc2c1	-9	0	-5	14	-1	-1
O=C(NCCN1CCOCC1)C(=O)NCC1OCCCN1S(=O)(=O)c1cc(F)ccc1F (stereo not given)	-1	1	-7	0	-7	0
O=S(=O)(c1ccccc1)n1ccc(-c2cnc(-c3ccccc3)s2)n1	-5	1	5	2	-5	-4
CN(C)c1ccc(/C=N/n2c(C3CCCCC3)n[nH]c2=S)cc1	6	0	36*	1	?	2
COC(=O)C1=CN(C(C)C)C=C(C(=O)OC)C1c1cccc(OC)c1	4	-211	17	+	-6	-2
CCOc1cc(/C=N/NC(=O)C(=O)NCc2ccc3c(c2)OCO3)ccc1OCC(=O)N1CCOCC1	3	3	27	-4	4	-1
CCc1ccc(N(C(=O)CCC(=O)Nc2cc(C)on2)C(C(=O)NC(C)(C)C)c2ccc(OC)cc2)cc1 (stereo not given)	-3	1	5	2	19	-1
O=C(Nc1ccc(Cl)cc1F)C1CC(=O)N(Cc2ccco2)C1 (stereo not given)	/	/	0	6	/	/
O=C(/C=C/c1ccco1)Nc1scc(-c2ccccc2)c1C(=O)O	-5	2	66*	2	9	4
COc1ccc2nc(NC(=S)N(C)C)sc2c1	0	-1	44*	-1	97	-3
COc1ccccc1N=NNc1ccccc1OC	/	/	12	-21	/	/
O=Cc1ccc(N2CCCCCC2)cc1	1	0	34*	1	33	-1
CC12CCC(C(=O)Nc3cccc(Cl)c3Cl)([C@H](Br)C1=O)C2(C)C (stereo not given in full)	-3	0	0	113*	-6	2
